TrxR1 substrate = substrates of rat thioredoxin reductase 1; AID 588456; O89049; purified TrxR1 substrate turnover, NADPH consumption readout; Potency, µM (doses to about 114 µM), for inactives: top-dose activity change, negative = substrate turnover; 0.01% of 390,000 active; further: on the % scale 0 is the no-effect control and ±100 the full control effect; nearly all actives have a fitted effect of over 50% in size
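Rat TrxR1, dispensed at 90 nM, was prereduced with 400 uM NADPH (final) for 5 min at ~22 deg C, then incubated with compound 15 min before 400 uM selenite. A first-read NADPH fluorescence drop versus no-compound background flagged substrates.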
rTrxR1 inhibitor = inhibitors of rat thioredoxin reductase 1 | O89049 | recombinant rTrxR1, NADPH fluorescence consumption, selenite substrate | Potency, µM (top dose mostly 114 µM), inactives show at the top dose activity change, negative = inhibition, most hits filed as inhibitors | 1% of 390,000 active; further: on the % scale 0 is the no-effect control and ±100 the full control effect; nearly all actives have a fitted effect of over 65% in size
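Rat TrxR1 (90 nM in the dispensed reagent) was pre-reduced with 400 uM NADPH for 5 min at room temperature, then incubated with compound for 15 min. After 400 uM selenite was added, NADPH fluorescence (Ex 340/Em 450 nm) was followed for 8 min.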
Nrf2 ARE act = activators of Nrf2 (ARE) signaling. AREc32 ARE-luciferase reporter (MCF7-derived line), luminescence, 24 h. Potency, µM (doses to about 46.1 µM), without a hit: at the top dose activation, hits mostly activators. 0.31% of 410,000 active. AID 624171; further: % of control where 0% means no effect; nearly all actives have a fitted effect of over 65% in size
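ARE activation measured as luciferase luminescence (Steady-Glo, 30 min RT) in AREc32_Fluc cells after 24 hr compound exposure at 37 deg C, 5% CO2; cells seeded overnight at 1000/well in OPTI-MEM, 5% FBS.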
A549 viability = A549 cytotoxicity, counter-screen for Nrf2 inhibitors; A549 ARE-Fluc cells, CellTiter-Fluor viability, 18-24 h; Potency, µM (top dose mostly 46 µM), inactives show at the highest dose activity change, negative = cytotoxicity, most hits filed as inhibitors; 0.16% of 390,000 active; AID 504648; further: on the % scale 0 is the no-effect control and ±100 the full control effect
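A549 ARE_Fluc cells in 5% FBS OPTI-MEM were exposed to compounds in concentration-response for 18-24 h at 37 deg C. Viability was read by CellTiter-Fluor fluorescence (Ex 405/Em 525) after 30 min, before the luciferase read.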
GALK inhibitor = galactokinase (human) inhibition | Potency, µM (doses to about 57.5 µM), inactives show at the highest dose activity change, negative = inhibition, usual class: inhibitors | Purified GALK, Kinase-Glo residual ATP luminescence | P51570 | AID 1868 | 0.007% of 270,000 active; further: on the % scale 0 is the no-effect control and ±100 the full control effect
Target sequence (P51570 whole entry, looked up): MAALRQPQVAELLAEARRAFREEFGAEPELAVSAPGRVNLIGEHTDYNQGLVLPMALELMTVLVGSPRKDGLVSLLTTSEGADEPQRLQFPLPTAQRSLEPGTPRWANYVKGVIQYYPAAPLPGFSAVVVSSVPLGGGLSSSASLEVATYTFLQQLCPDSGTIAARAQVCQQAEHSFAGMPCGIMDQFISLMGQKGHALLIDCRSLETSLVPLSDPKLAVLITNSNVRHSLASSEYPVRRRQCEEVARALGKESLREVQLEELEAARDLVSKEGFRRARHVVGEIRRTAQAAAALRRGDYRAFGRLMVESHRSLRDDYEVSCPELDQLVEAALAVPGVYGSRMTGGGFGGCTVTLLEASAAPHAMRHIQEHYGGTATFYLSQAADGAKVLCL
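Quantitative HTS: GALK 5 nM, ATP 35 uM, galactose 100 uM, 1 h room temperature, then luciferase-based ATP detection.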
Nrf2 block = inhibitors of Nrf2 signaling | A549 ARE-Fluc reporter, luciferase luminescence, 18-24 h | Potency, µM (titrated, usually from 46 µM), inactives show at the highest dose activity change, negative = inhibition, usual class: inhibitors | 2.1% of 360,000 active; further: on the % scale 0 is the no-effect control and ±100 the full control effect; nearly all actives have a fitted effect of over 60% in size
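A549 ARE_Fluc cells, 5000/well, 5% FBS OPTI-MEM; compounds in dose-response, 18-24 h at 37 °C/5% CO2; CellTiter-Fluor viability read (Ex 405/Em 525), then BugLite luciferase luminescence = Nrf2 activity.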
Starred values were filed as active, the others as inactive; [ ] = dose if it differs, or a comment. Most compounds without a hit are left out; they make up all but 3% or so of the library. The call rests on the fitted dose curve; in most records, active means well fitted curve in the direction sought with a large enough effect; inconclusive means small, poorly fitted or top-dose-only effect, or another doubt; inactive means no such curve, though single readings can be large; an effect the other way counts as inactive or inconclusive. Potency means the concentration at half of the fitted maximal effect.

What do the screens show for `O=C(Nc1ccccc1C(=O)N/N=C/c1ccco1)c1ccc(F)cc1`?
TrxR1 substrate: -10%; rTrxR1 inhibitor: -12%; Nrf2 ARE act: 2.8µM*; A549 viability: 8%; Nrf2 block: 3%

What do the screens show for `CCc1ccc(/C=C2\SC(=S)N(CCCC(=O)Nc3ccccn3)C2=O)cc1`?
TrxR1 substrate: 4%[57.1 µM]; rTrxR1 inhibitor: 12%[57.1 µM]; Nrf2 ARE act: -3%; A549 viability: -13%; GALK inhibitor: 2%; Nrf2 block: 23µM*

What do the screens show for `O=C(CN1C(=O)C(=O)N(Cc2ccco2)C1=O)c1c[nH]c2ccccc12`?
TrxR1 substrate: 0%; rTrxR1 inhibitor: 14µM*; Nrf2 ARE act: 3%; A549 viability: -12%; Nrf2 block: 9%

Results for CC(C)c1ccc(NC(=O)C(Cc2ccccc2)n2cccc2)cc1 (stereo not given) ?
TrxR1 substrate: -2%; rTrxR1 inhibitor: 10%; Nrf2 ARE act: 0%; A549 viability: -2%; Nrf2 block: inconclusive

How did COc1ccccc1Nc1nc(-c2c(C)nc3ncccn23)cs1 do in these assays?
TrxR1 substrate: 4%; rTrxR1 inhibitor: 12%; Nrf2 ARE act: 8%; A549 viability: inconclusive; GALK inhibitor: 0%; Nrf2 block: 12µM*

How did CCOc1ncccc1C(=O)Nc1ccc(C(=O)Nc2ccc(OC)cc2)cc1 do in these assays?
TrxR1 substrate: 14%; rTrxR1 inhibitor: 25%; Nrf2 ARE act: -1%; A549 viability: -15%; Nrf2 block: 8.2µM*

Results for C=CCNc1oc(-c2cccc(Cl)c2)nc1C#N ?
TrxR1 substrate: -12%; rTrxR1 inhibitor: -34%; Nrf2 ARE act: 5%; A549 viability: -3%; Nrf2 block: 4%

How did COc1ccc(CCNC(=O)c2cccnc2)cc1OC do in these assays?
TrxR1 substrate: 8%; rTrxR1 inhibitor: 5%; Nrf2 ARE act: 0%; A549 viability: -7%; GALK inhibitor: 3%

What do the screens show for `O=C1C2C3C=CC(C3=C3CCCCC3)C2C(=O)N1c1ccccc1` (stereo not given)?
TrxR1 substrate: 4%; rTrxR1 inhibitor: 20µM*; Nrf2 ARE act: -1%; A549 viability: -10%; GALK inhibitor: 0%; Nrf2 block: -21%

How did Cc1ccc(-c2nn3c(C)nnc3s2)cc1NC(=O)c1ccc(-c2cccc(Cl)c2)o1 do in these assays?
TrxR1 substrate: -5%; rTrxR1 inhibitor: 35µM*; Nrf2 ARE act: 0%; A549 viability: -13%; GALK inhibitor: 2%; Nrf2 block: 15µM*

How did CCN(CC)CCCNC(=O)c1ccccc1C do in these assays?
TrxR1 substrate: -4%; rTrxR1 inhibitor: 14%; Nrf2 ARE act: -1%; A549 viability: 19%; GALK inhibitor: 9%; Nrf2 block: 3%

Results for CCC(=O)C1=C(O)C(c2cccc(Oc3ccccc3)c2)CCC1=O (stereo not given) ?
TrxR1 substrate: 0%; rTrxR1 inhibitor: -3%; Nrf2 ARE act: 2%; A549 viability: inconclusive; GALK inhibitor: 14%; Nrf2 block: 15µM*

How did COc1cccc2cc(-c3cn4c(n3)sc3cc(F)ccc34)c(=O)oc12 do in these assays?
TrxR1 substrate: 0%[57.1 µM]; rTrxR1 inhibitor: 13%[57.1 µM]; Nrf2 ARE act: 1%; A549 viability: 2%

Results for Cc1ccc(C)c2sc(NC(=O)c3ccc(S(=O)(=O)N4CCC(C)CC4)cc3)nc12 ?
TrxR1 substrate: 9%[57.1 µM]; rTrxR1 inhibitor: 24%[57.1 µM]; Nrf2 ARE act: -1%; A549 viability: -12%

Results for CN(C(=O)CSc1nnc(-c2ccccc2F)o1)C1CCCCC1 ?
TrxR1 substrate: 0%; rTrxR1 inhibitor: 21%; Nrf2 ARE act: 4%; A549 viability: 2%; Nrf2 block: 26%

What do the screens show for `O=C(/C=C/c1ccccc1)Nc1cccnc1`?
TrxR1 substrate: 2%; rTrxR1 inhibitor: 24%; Nrf2 ARE act: 7%; A549 viability: -4%; GALK inhibitor: 4%; Nrf2 block: inconclusive

How did Nc1ncnc2oc(-c3ccco3)c(-c3ccco3)c12 do in these assays?
TrxR1 substrate: 48%; rTrxR1 inhibitor: -43%[57.1 µM]; Nrf2 ARE act: 17%; A549 viability: -20%; GALK inhibitor: -2%; Nrf2 block: 15µM*
